According to PubChem BioAssay (NCI):
Compounds without any hit were thinned out: in the full panel of roughly 83,000, 20% have a hit.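 96-well plates, one dose, 48 hours. Percent growth reported; active if below 10.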 Activity calls are given as the source filed them.

These compounds were tested on SF-539 CNS (assay: NCI-60 one-dose screen, 48 h (100 = growth as untreated, 0 = no growth, -100 = all killed)). Details: 10 µM unless noted.
In the case of `N#C/C(=C1C=C/C(=N/O)C(Cl)=C/1)c1ccc(Cl)cc1`, the growth is reported as 18.8% (inactive). With `c1coc(CNc2ccnc(Nc3ccc(OCCN4CCCCC4)cc3)n2)c1` the growth was 76.4% (inactive). For `C=C1CCC2C(C)(CO)C(O)CCC2(C)C1C/C=C1/C(=O)OCC1O/C=C/c1ccccc1` (configuration not stated), the growth was 96.9% (inactive). With `C=C(C)[C@@H]1CC[C@]2(C(=O)N3CCNCC3)CC[C@]3(C)[C@H](CC[C@@H]4[C@@]5(C)C/C(=C/c6ccncc6)C(=O)C(C)(C)[C@@H]5CC[C@]43C)[C@@H]12` the growth was 105% (inactive). For `CCOC(=O)C1C(=O)C=C(c2ccc(OC)cc2)CC1c1sc(N(C)Cc2ccccc2)nc1Cl` (configuration not stated), the growth was 84.7% (inactive). With `COc1cc(/C=C/C(=O)/C=C/c2cc(OC)c3c(c2)OCO3)cc2c1OCO2` the growth was 100% (inactive). In the case of `C[n+]1c(/C=C/c2c(O)ccc3ccccc23)ccc2ccccc21`, the growth is reported as -14.9% (active). `CCN(CC)CCC(CNc1c2ccc(Cl)cc2nc2ccc(OC)cc12)c1ccccc1` (configuration not stated) was tested, and the growth was -79.6% (active). For `C=C1CC2(OC1=O)C(=O)N(CCCN1C(=O)C3(CC(=C)C(=O)O3)c3ccccc31)c1ccccc12` (configuration not stated), the growth was 9.24% (active). With `CN(CCCCCl)P(=O)(OCc1ccc([N+](=O)[O-])o1)C(F)(F)C[C@H](NC(=O)CNC(=O)c1ccc(N=[N+]=[N-])cc1)C(=O)NCCc1ccc(O)cc1` (some centres not stated) the growth was 104% (inactive). With `COc1ccc(C(=O)N2NC(=O)/C(=C/c3ccc(Br)cc3)N=C2c2ccccc2)cc1` the growth was 76.8% (inactive). For `N#Cc1c(-c2ccccc2)cc(-c2ccccc2)n(CC(=O)NO)c1=O`, the growth was 63.9% (inactive).
